# High-throughput results (PubChem BioAssay)
# In the library only some 2.9% were active in any assay of this set; here they are far more common.
# SNCA viab count – GF-AFC viability counterscreen for inhibitors of alpha-synuclein gene (SNCA) expression; 150,000 compounds, 0.12% hits; HEK-293-SNCA-luc viability, GF-AFC fluorescence, 24 h; Potency, µM (titrated, usually from 57.1 µM), without a hit: top-dose activity change, negative = cytotoxicity, actives largely listed as cytotoxic; AID 1671193, 2021;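 note: potency is the fitted concentration of half-maximal effect; 0% = DMSO-treated cells and -100% = medium-only wells without cells; nearly all actives have a fitted effect of over 30% in size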
#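 HEK-293-SNCA-luc cells (1500/well) plated 24 h, then exposed 24 h to a dilution series; GF-AFC added 30 min at 37C, fluorescence 405/540 nm; normalised to medium-only and DMSO wells, Hill fit.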
# KDM5B inhibitor – Primary screen for KDM5B Histone Demethylases FDH-coupled qHTS; Lysine-specific demethylase 5B (Homo sapiens), Q9UGL1; KDM5B demethylase, FDH-coupled NADH fluorescence (FDH is formaldehyde dehydrogenase); Potency, µM (doses to about 57.7 µM), actives largely listed as inhibitors; 220,000 compounds, 2.6% hits; note: potency is the fitted concentration of half-maximal effect; 0% is about no effect; nearly all actives have a fitted effect of over 70% in size
#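 Here, H3K4me3 peptide (12.5 µM in substrate mix) is demethylated by KDM5BΔAP, 200 nM final, after 10 min compound exposure. Formaldehyde product is coupled through FDH (0.25 U/mL in mix) to NADH fluorescence; 30-min ΔRFU feeds dose-response curves.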
# IP6K1 inhibitor – Primary qHTS assay for small molecule inhibitors of Inositol hexaphosphate kinase 1 (IP6K1) | activity change, % (series mostly up to about 58 µM) | 140,000 compounds, 0.81% hits | IP6K1 kinase, ADP-Glo luminescence, 2 h; active compounds read low | AID 1645851, 2021 | Inositol hexakisphosphate kinase 1 (Homo sapiens), Q92551; in the data active = activity change below about -25%; note: % is set by controls: 0 for no effect and ±100 for the full control effect
# Target sequence (Q92551 whole entry, looked up): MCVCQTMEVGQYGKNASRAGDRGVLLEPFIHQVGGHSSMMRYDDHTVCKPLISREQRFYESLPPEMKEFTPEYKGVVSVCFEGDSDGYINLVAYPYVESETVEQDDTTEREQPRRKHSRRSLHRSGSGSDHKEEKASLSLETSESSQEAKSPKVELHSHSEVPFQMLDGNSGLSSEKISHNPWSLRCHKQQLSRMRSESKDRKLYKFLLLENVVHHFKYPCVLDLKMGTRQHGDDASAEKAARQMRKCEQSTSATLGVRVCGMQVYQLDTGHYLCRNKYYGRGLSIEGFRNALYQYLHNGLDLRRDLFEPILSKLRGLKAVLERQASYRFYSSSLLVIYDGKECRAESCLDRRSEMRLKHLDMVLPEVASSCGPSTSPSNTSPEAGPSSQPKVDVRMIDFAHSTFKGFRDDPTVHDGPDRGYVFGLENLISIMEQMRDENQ
#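 ADP-Glo luminescence measures ADP made by human IP6K1 during a 2 h RT reaction with ATP/IP6 (mix at 1.3 mM/130 uM); top library doses 57.5 and 19.1 uM final.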
# SNCA expr inhib – Primary qHTS assay for inhibitors of alpha-synuclein gene (SNCA) expression; HEK-293 SNCA-luciferase knock-in, luminescence, 24 h; Potency, µM (highest dose often 57.2 µM), without a hit: at the top dose activity change, negative = inhibition, most hits filed as inhibitors; 140,000 compounds, 0.17% hits; AID 1671194, 2021;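 note: potency is the fitted concentration of half-maximal effect; plate controls were DMSO cells for no effect and cell-free wells for full effect; nearly all actives have a fitted effect of over 45% in size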
# The depositor's hits bear a star; i = inactive; ? = inconclusive; · = no result shown; [ ] = another dose, or the depositor's remark. Unless noted, calls come from the whole dose curve; as a rule, active = well fitted curve in the direction sought with a large enough effect; inconclusive = small, poorly fitted or top-dose-only effect, or another doubt; inactive = no such curve, though single readings can be large; an effect the other way counts as inactive or inconclusive.
SMILES,SNCA viab count,KDM5B inhibitor,IP6K1 inhibitor,SNCA expr inhib
Cn1ccnc1CNC(=O)C[C@@H]1C[C@H]2O[C@H](CN)[C@@H](O)[C@H]2O1,-2%[87.6 µM],i,-3,-27%[87.6 µM]
COCCc1nc(CNC(=O)C(c2cccc(F)c2)N(C)C)no1 (centres undefined),-10%,22µM*,8,-1%
CN(C)C(=O)Cc1c[nH]c2ncc(-c3cnn(C)c3)cc12,-4%[87.6 µM],40µM*,-15,11%[87.6 µM]
CCOCC(=O)N1CCC(Nc2nccnc2OC)CC1,2%,28µM*,-12,-3%
CN1CCC(CNc2nccc(C3(c4ccccc4Cl)CCNCC3)n2)C1 (centres undefined),-3%,?,5,-22%
Cc1cc2c(-c3ccccc3C)nc(-c3c(C)noc3C)cc2[nH]1,-13%[87.6 µM],32µM*,-1,0%[87.6 µM]
O=C(CCc1nc2cccnc2n1-c1ccccc1)Nc1ccc(Cl)c(Cl)c1,-29%,i,-7,7.1µM*
COc1cc(OC)cc(C(=O)NCCn2ccn3nc(-c4cccc(OC)c4)cc3c2=O)c1,-14%,?,-13,39%
C=CCN(Cc1nc(-c2ccccc2)no1)C(=O)c1ccoc1C,·,i,·,·
O=C(Nc1ccccc1)c1nc2c(o1)CCN(Cc1ccc(O)cc1)CC2,-2%[87.6 µM],i,17,-22%[87.6 µM]
Cc1nc(-c2ccccc2OC2CN(S(=O)(=O)Cc3ccccc3)C2)no1,3%,i,-12,0%
COc1cc(-c2ccnc3nc(C4CCC4)nn23)cc(OC)c1OC,0%,22µM*,-6,5%
COCCNC(=O)CC[C@]12CC[C@](C)(O)C[C@H]1C(C)(C)C[C@@H]2NCc1ccc(CO)o1,5%,i,8,-6%
CN(C)c1ccc(-c2nnnn2[C@H]2CO[C@H]3[C@@H]2OC[C@H]3OC(=O)Nc2ccc(Oc3ccccc3)cc2)cc1,-6%,13µM*,10,-18%
O=C(Nc1ccc(Cl)cc1)c1nc2c(o1)CCN(Cc1cccc(O)c1)CC2,?,32µM*,-9,-22%[87.6 µM]
Cn1nc(C(=O)NCc2cccc(Cl)c2)c2c1-c1ccccc1OC2,·,i,·,·
CN1Cc2cccn2CC1CNC(=O)C1(S(=O)(=O)c2ccc(Cl)cc2)CC1 (centres undefined),6%,14µM*,14,-18%
O=C(Nc1ccc(Cl)cc1)c1nc2c(o1)CCN(Cc1nccs1)CC2,-8%[87.6 µM],i,10,10%[87.6 µM]
CC(=O)Nc1cc(C(=O)NCc2ccccc2C)c2ccc(C)nc2c1,-13%,25µM*,27,-12%
Cn1cccc1C(=O)N1CC(Oc2cccc(-c3nc(-c4ccccc4)no3)c2)C1,-18%,32µM*,0,1%
O=C(NCc1ccco1)N1CCCC2(C1)Nc1cccnc1NC2=NCc1ccccc1 (centres undefined),0%,25µM*,1,-1%
C#CCN(C)C(=O)C[C@@H]1c2nc(-c3cccnc3)sc2C[C@@H]2[C@](C)(CO)[C@H](O)CC[C@]21C,10%,32µM*,4,11%
CC1CCN(Cc2nnnn2CCCC(=O)N2CCN3CCCC3C2)CC1 (centres undefined),-20%,i,-5,?
COCCNc1ncc(-c2ccc(NC(C)=O)cc2)c2c1OCC2,-1%[87.6 µM],35µM*,-11,24%[87.6 µM]
O=Cc1cccc(N2CCN(C(=O)N3CCCCC3)CC2=O)c1,-13%,i,3,19%
SMILES,SNCA viab count,KDM5B inhibitor,IP6K1 inhibitor,SNCA expr inhib
CCCc1noc(-c2ccn3c(CNC(=O)c4ccco4)nnc3c2)n1,-10%,28µM*,29,-29%
O=C(N[C@H](Cc1ccncc1)C1CC(O)C1)c1cccn2cnnc12 (some centres undefined),3%,22µM*,-8,19%
Fc1cccc(-c2cnc(Nc3ccc(N4CCOCC4)cc3)c3c2CCO3)c1,1%[87.6 µM],32µM*,-13,17%[87.6 µM]
Cc1noc(C)c1-c1cc(-c2cccc(CO)c2)cn2cncc12,4%[87.6 µM],35µM*,-14,4%[87.6 µM]
Cc1nn(-c2ccccc2)nc1C(=O)N[C@H](C)c1onc(-c2cccnc2)c1C(=O)O,-9%,25µM*,29,14%
Cc1cc(CNC(=O)CC2C=CS(=O)(=O)C2)c2[nH]c(-c3ccccc3)c(C)c2c1 (centres undefined),3%,28µM*,10,80%
N#CCCN/N=C/c1ccncc1,·,i,·,·
COCCNc1ncccc1-c1noc([C@@H]2CCCN2Cc2ccccc2OC)n1,-14%[87.6 µM],?,20,-3%[87.6 µM]
COC[C@@]12CN(C(=O)c3ccccc3)C[C@@H]1C(C)(C)COc1ccc(OC)cc12,·,·,3,·
CCCCS(=O)(=O)N1CCCC2(C1)Nc1cccnc1NC2=NCc1ccccc1 (centres undefined),-9%,28µM*,3,30%
COc1nc2nc(CCc3ccccc3)n(C)c2cc1-c1ccncc1,-14%[87.6 µM],?,15,46%[87.6 µM]
Cc1cccc(C(=O)Nc2ccc(S(=O)(=O)N(Cc3ccccc3)c3ccccc3)cc2)c1,5%,?,-11,20%
O=C(NCc1ccccn1)c1ccc(C2CCCCC2)cc1,·,i,·,·
CCNc1ncnc2sc3c(c12)CCN(C(=O)NCCOC)C3,-3%,28µM*,12,?
COCCN1C(=O)c2cccn2CC1CNC(=O)Cc1cccc(F)c1 (centres undefined),3%,i,12,-11%
COc1ccc(NC(=O)N2CC[C@@H](CC(=O)O)[C@@H](CC3=NCCc4cc(OC)c(OC)cc43)C2)cc1,7%,35µM*,6,36%
O=C(Nc1ccc2[nH]c(=O)[nH]c2c1)c1ccc(Cl)cc1N1CCCC1=O,·,i,·,·
COCC(=O)N[C@H]1C[C@H]2C(=O)NC[C@@H](CCC(=O)N3CCN(c4ccccn4)CC3)N2C1,6%,25µM*,-9,19%
CCC(CC)NC(=O)CC1CCCN(c2cnn(CCOC)c(=O)c2)C1 (centres undefined),-10%,i,7,-24%
COCCn1c2c([n+](Cc3cnccn3)c1C)C(=O)c1ccccc1C2=O,0.076µM*,·,·,0.096µM*
O=c1[nH]c(N2CCOCC2)nc2c1CCN(Cc1cc(Br)ccc1F)CC2,0%,i,4,8%
O=C(c1ccccc1-c1nn[nH]n1)N1CCN(CCN2CCOCC2)CC1,2%,i,-5,14%
O=C(N[C@H]1CCN2C(=O)c3cc(-c4ccsc4)ccc3NC(=O)[C@H]12)c1cccs1,-21%[87.6 µM],?,-11,-7%[87.6 µM]
